Laboratory results taken from PubChem BioAssay AID1259313 (Sanford-Burnham Center for Chemical Genomics, 2017).
Among all 340,000 compounds or so, about 8,500 (2.5%) were called active. For the sample, actives were picked, then their nearest neighbours and some compounds at random. Values without a mark were called inactive.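 Rule for the calls: active = melting temperature shift of at least 10% of the positive control shift, at one fixed dose; inactive = the rest.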

test system: Glutamate receptor ionotropic, NMDA 3A (GRIN3A) ligand-binding domain; test: NR3A LBD thermal stabilization by compounds – biophysical, differential scanning fluorimetry, uHTS, primary screen (AID 1259313); conditions: at 25 µM, active compounds read high, 0% = protein alone, 100% = glycine-bound protein

SMILES | Tm shift relative to glycine control
Cc1cccc(OCc2nnc(SCc3nc4cc(C(F)(F)F)ccc4c(=O)[nH]3)o2)c1 | 15.6% (active)
S=C(Nc1ccccc1)Nc1ccc2ccccc2c1 | 12.3% (active)
CCc1cccc(CC)c1NC(=S)NCc1ccc2[nH]c(C)cc2c1 | -6.16%
O=C(Cn1c(NCCO)nc2ccccc21)c1ccc(Cl)cc1Cl | -1.09%
CC(=O)N1CCN(CC(=O)Nc2ccc(SC(F)F)cc2)CC1 | -2.44%
C[C@@H]1C(c2ccc(F)cc2)=NN(c2ccc(Br)cc2)[C@H]1C(=O)N1CCOC1=O | 7.36%
CCCNC(=O)CSc1nc(Cc2ccccc2)nc2ccccc12 | -0.71%
O=C(NCCc1c[nH]c2ccccc12)C1CCN(Cc2ccc(Br)cc2)CC1 | -4.03%
CCOC(=O)c1ccc(NC(=O)c2cccnc2)cc1 | 0.68%
Cc1cc(C(=O)N2CCC(C(=O)O)CC2)c(C(F)(F)F)o1 | 2.93%
Cc1ccc(S(=O)(=O)N2CCCCC2)cc1NC(=O)c1cccnc1 | -0.36%
CCCCN(C(=O)c1nn(C)c(=O)c2ccccc12)c1c(N)n(CCC)c(=O)[nH]c1=O | 0.36%
CCOc1ccc(NC(=O)CCCCCN2C(=O)[C@@H]3Cc4ccccc4CN3C2=O)cc1 | -0.91%
COCc1c(C(=O)N/N=C/C2CC=CCC2)nnn1-c1nonc1N (configuration not stated) | -1.57%
O=C(CNC(=O)c1cccs1)N/N=C/c1cccc(Br)c1 | -2.08%
NC(=S)c1ccc(C(N)=S)o1 | 9.83%
O=C(NN=Cc1ccc([N+](=O)[O-])cc1)C1CC1 | -0.92%
O=C(c1cc(-c2cccc(O)c2)on1)N1CCc2ccccc2C1 | -13.5%
Cc1c(CC(=O)N2CCN(C(=O)C3COc4ccccc4O3)CC2)c(=O)oc2c(O)c(O)ccc12 (configuration not stated) | 1.85%
COC(=O)Nc1ncc(CN2C(=O)c3ccccc3C2=O)s1 | 13.7% (active)
COc1cc(C(=O)CCc2ccc3c(c2)OCO3)cc(OC)c1OC | 0.46%
Cc1ccc(C(=O)Nc2ccc(NC(=O)c3cccs3)cc2)c(C)c1 | 28.3% (active)
O=C(Nc1ccc(Cl)cc1)Nc1nnc(/C=C/c2ccccc2)s1 | 10.2% (active)
CCN(CC)C(=O)CSc1nnc(CNc2ccc(F)cc2)n1Cc1ccco1 | 1.69%
Cc1csc(NC(=O)c2ccc(-c3ccc(Cl)cc3Cl)o2)n1 | -7.24%
FC(F)(F)c1cccc(N/N=C/c2ccccc2)c1 | 6.56%
CC(=O)Nc1cccc(-c2csc(Nc3cccc(C)n3)n2)c1 | 11.8% (active)
